Inconclusive results are not listed. Activity calls are given as the source filed them. Rule for the calls: active = hit-call score of the fitted dose curve at least 0.9, where 1 is the maximum; inconclusive = response in the unintended direction; inactive = score below 0.9.
Assay: Tanguay_ZF_120hpf_PFIN_legacy: (Legacy) Oregon State University Tanguay Lab 120 Hour Post-fertilization zebrafish Assay for Pectoral Fin Malformation (AID 2283648);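 note: each larva judged yes or no for fin defect by brightfield with dead larvae skipped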
Experimental: Tanguay_ZF_120hpf_legacy is a whole embryo, multiplexed endpoint assay using zebrafish larvae exposed for 120 hours post fertilization on a 96-well plate.Tanguay_ZF_120hpf_PFIN_legacy is one of one assay component(s) measured or calculated from the Tanguay_ZF_120hpf_legacy assay. It is designed to make measurements of zebrafish development as detected with brightfield microscopy of developing zebrafish embryos.Data from the assay component Tanguay_ZF_120hpf_PFIN_legacy was analyzed into 1 assay endpoints. This assay endpoint, Tanguay_ZF_120hpf_PFIN_legacy, was analyzed in the positive analysis fitting direction relative to DMSO as the negative control and baseline of activity. Using a type of morphology reporter, gain-of-signal activity can be used to understand changes in developmentals as they relate to the whole embryo. To generalize the intended target to other relatable targets, this assay endpoint is annotated to the zebrafish development intended target family, where the subfamily is pectoral fin morphogenesis.
Zebrafish husbandry: Tropical 5D wild-type adult zebrafish were housed in at an approximate density of 1000 per 100 gallon tank at the Sinnhuber Aquatic Research Laboratory, Oregon State University, Corvallis, OR. Each tank was kept at standard laboratory conditions of 28C on a 14-h light/10-h dark photoperiod in fish water consisting of reverse osmosis water supplemented with a commercially available salt (Instant Ocean). Spawning funnels were placed into the tanks the night prior, and embryos were collected and staged. To increase bioavailability, the chorion was enzymatically removed using pronase (63.6mg/ml, >/= 3.5U/mg, Sigma-Aldrich: P5147) at 4 hours post fertilization (hpf) using a custom automated dechorionator.Chemical exposures: Six hpf dechorionated embryos were placed 1 embryo per well in a 96-well plate prefilled with 90 ul of EM using automated embryo placement systems (AEPS). Ten microliters of each row of dilution plate 2 was added to 2 exposure plates. The final DMSO concentration used was 0.64% (vol/vol). Thirty-two embryos were also exposed to 5uM trimethyltin chloride (positive control). Plates were sealed to prevent evaporation and foil covered to reduce light exposure and kept in a 28C incubator. Embryos were statically exposed until 120 hpf. At 24 hpf, embryos were assessed for photomotor response using a custom photomotor response analysis tool (PRAT) and for developmental toxicity endpoints (MO24: mortality at 24 hpf, DP: developmental progression, SM: spontaneous movement, and NC: notochord distortion). At 120 hpf, locomotor activity was measured using Viewpoint Zebralab and assessed for 18 endpoints. Zebrafish acquisition and analysis program (ZAAP), a custom program designed to inventory, acquire, and manage zebrafish data, was used to collect developmental endpoints as either present or absent (i.e., binary responses were recorded). If mortality occurred for an embryo (at either 24 or 120 hpf), the non-mortality endpoints were not measured.

Row | SMILES | outcome | AC50
1 | CN(Cc1cnc2nc(N)nc(N)c2n1)c1ccc(C(=O)N[C@@H](CCC(=O)O)C(=O)O)cc1 | inactive | 
2 | CCC(C)c1ccccc1O (centres undefined) | inactive | 
3 | CCCCC=O | inactive | 
4 | O=C(c1ccccc1)c1ccccc1 | inactive | 
5 | CCCCCCCCCCCCCCC | inactive | 
6 | CC(=O)Nc1ccc(O)cc1 | inactive | 
7 | CCCCCCCCCCCCOS(=O)(=O)O | inactive | 
8 | O=C(CCCN1CCC(O)(c2ccc(Cl)cc2)CC1)c1ccc(F)cc1 |  | 5.92 µM (active)
9 | CCCCC(CC)C(=O)O (centres undefined) | inactive | 
10 | Cc1[nH]nc2c1N=C(c1ccccc1Cl)c1cc([N+](=O)[O-])ccc1N2 | inactive | 
11 | O=C1NS(=O)(=O)c2ccccc21 | inactive | 
12 | CCCCc1oc2ccccc2c1C(=O)c1cc(I)c(OCCN(CC)CC)c(I)c1 | inactive | 
13 | OCC(CO)(CBr)CBr | inactive | 
14 | CS(=O)(=O)c1ccc([C@@H](CC2CCCC2)C(=O)Nc2cnccn2)cc1Cl | inactive | 

Source: PubChem BioAssay (EPA / NIEHS)
